Screens as filed in PubChem BioAssay.
This is a sample that favours compounds with a hit; in the whole collection about 27% have one here.
CYP2C9 activ: human CYP2C9 activators, primary screen, biochemical, luminescence; Cytochrome P450 2C9 (Homo sapiens), P11712; recombinant CYP2C9, luciferin-H conversion; active compounds read high; factor 1 = untreated enzyme, 0 = blocked; activation factor at 5 µM; 96,000 compounds, 1.4% hits; AID 1024, 2008;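 active = activation factor of 2 or more for CYP2C9 at a 5 µM dose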;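 also: 0 = sulfaphenazole-blocked wells and 1 = vehicle-only wells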
CYP2C19 inhib: blockers of cytochrome P450 2C19 activity – biochemical, luminescence, ADME assay, primary screen | P33261 | CYP2C19 Supersomes, luciferin-H EGE luminescence, 30 min | inhibition, % at 5 µM | 96,000 compounds, 21% hits;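 active = CYP2C19 inhibition above a set limit at 5 µM in the primary screen, cut at about 50% in these data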;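 also: plate controls were negative control wells for no effect and 2.5 mM tranylcypromine positive control for full effect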
Target sequence (P33261 whole entry, looked up): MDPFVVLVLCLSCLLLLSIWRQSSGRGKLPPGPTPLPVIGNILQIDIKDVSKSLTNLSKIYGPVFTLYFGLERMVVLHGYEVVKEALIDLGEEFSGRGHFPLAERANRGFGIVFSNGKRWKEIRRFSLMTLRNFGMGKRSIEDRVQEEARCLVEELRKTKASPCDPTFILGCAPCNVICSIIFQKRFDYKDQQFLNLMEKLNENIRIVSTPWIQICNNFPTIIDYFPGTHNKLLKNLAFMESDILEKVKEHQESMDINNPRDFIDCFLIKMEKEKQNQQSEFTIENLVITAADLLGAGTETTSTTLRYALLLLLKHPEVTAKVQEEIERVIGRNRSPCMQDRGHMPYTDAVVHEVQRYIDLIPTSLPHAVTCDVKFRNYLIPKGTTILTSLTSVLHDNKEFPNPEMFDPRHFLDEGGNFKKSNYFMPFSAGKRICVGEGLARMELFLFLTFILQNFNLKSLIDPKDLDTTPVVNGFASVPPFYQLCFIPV
CYP2C19 act: human CYP2C19 activators, primary screen, biochemical, luminescence. activation factor at 5 µM. 96,000 tested, under 10 active. recombinant CYP2C19, luciferin-H EGE luminescence; active compounds read high; 0 = fully inhibited enzyme, 1 = untreated enzyme. Cytochrome P450 2C19 (Homo sapiens), P33261;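 active = activation factor of at least 2 at 5 µM in the primary screen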;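 also: 0 = wells with 2.5 mM tranylcypromine and 1 = vehicle-only wells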
sEH inhibitor: soluble epoxide hydrolase inhibitors, primary screen, biochemical, human sEH. Bifunctional epoxide hydrolase 2 (Homo sapiens), P34913. recombinant human sEH enzymatic activity assay. inhibition, % at 2 µM. 91,000 compounds, 0.34% hits. AID 707, 2007; in the data active = inhibition above about 80%
CYP2C9 inhib: blockers of cytochrome P450 2C9 activity – biochemical, luminescence, ADME assay, primary screen; P11712; CYP2C9 Supersomes, luciferin-H conversion; inhibition, % at 5 µM; 96,000 compounds, 20% hits; AID 777, 2007;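 active = blocking of liver enzyme CYP2C9 beyond about 50% at 5 µM, limit read from the data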
sEH activator: soluble epoxide hydrolase activators, primary screen, biochemical, human sEH; purified human sEH enzymatic activity, activator screen; activation, % at 2 µM; 91,000 compounds, 0.04% hits; AID 717, 2007; in the data active = activation above about 37%
Numbers without * were called inactive; / = no result shown.

SMILES | CYP2C9 activ | CYP2C19 inhib | CYP2C19 act | sEH inhibitor | CYP2C9 inhib | sEH activator
O=C(CSc1nc2ccccc2[nH]1)NCCN1CCCCC1 | 1 | -5.0 | 1.1 | 4.1 | 3.9 | -3.1
O=C(COC(=O)C1CC1)NCc1ccccc1Cl | 0.8 | 69.5* | 0.3 | -4.2 | 18.2 | 7.0
Cc1c(Br)c([N+](=O)[O-])nn1C(C)C(=O)NCc1cccnc1 (stereo unspecified) | 0.4 | 76.2* | 0.2 | -11.3 | 56.8* | 9.3
CC(C)CCNC(=O)COC(=O)c1ccc(Br)o1 | 0.7 | 49.7 | 0.5 | 4.3 | 26.4 | -3.1
O=C(O)C1C2CCC(O2)C1C(=O)NCCC1=CCCCC1 (stereo unspecified) | 1 | 16.9 | 0.8 | -6.7 | 4.8 | 6.0
CCS(=O)(=O)N1CCN(c2ccccn2)CC1 | 0.8 | 23.7 | 0.8 | -4.4 | 20.2 | 3.7
CC(C)n1c(-c2ccc(N(C)C)cc2)nc2ccccc21 | 0.4 | 61.1* | 0.4 | -4.2 | 62.1* | 4.2
O=C(CCCn1c(=S)[nH]c2ccccc2c1=O)N1CCN(c2cccc(Cl)c2)CC1 | 1 | -11.7 | 1.1 | -11.8 | -2.6 | 15.0
Cc1cc(C)c2c(N)c(-c3nc4ccccc4[nH]3)sc2n1 | 0.4 | 52.2* | 0.5 | 6.4 | 57.4* | -3.0
CCn1c(SCC(=O)NCc2ccc(F)cc2)nc2c(c1=O)SC(C)C2 (stereo unspecified) | 0.4 | 6.3 | 0.9 | / | 62.6* | /
COc1cccc(N2CCN(c3ccc(S(=O)(=O)N4CCCC4)cc3)CC2)c1 | 1 | 40.6 | 0.6 | -1.0 | 0.9 | 0.7
CCOC(=O)CSc1nc2ccc(N3CCOCC3)cc2c(=O)n1Cc1ccc2c(c1)OCO2 | 0.3 | 81.1* | 0.2 | / | 74.8* | /
N=c1c2c(ncn1CCN1CCOCC1)Oc1ccc3ccccc3c1C2c1ccccc1 (stereo unspecified) | 0.9 | 37.7 | 0.6 | -16.3 | 7.5 | 16.9
CCOC(=O)C1(C)NC(c2ccc(N(C)C)cc2)C2C(=O)N(CC)C(=O)C21 (stereo unspecified) | 1 | 5.4 | 0.9 | -3.1 | 2.6 | 3.2
O=C(O)CSc1nnc(-c2ccncc2)n1C1CCCCC1 | 1.2 | -2.6 | 1 | -23.1 | -18.0 | 24.8
COc1ccc(C(=O)C(OC(=O)c2ccc(C)c(NC(C)=O)c2)c2ccccc2)cc1 (stereo unspecified) | 0.4 | 41.2 | 0.6 | 9.8 | 62.0* | -11.2
CCCCc1ccc(CC2S/C(=C(\C#N)C(=O)N3CCOCC3)N(c3ccccc3)C2=O)cc1 (stereo unspecified) | 0.7 | 7.0 | 0.9 | 5.7 | 31.6 | -9.0
C=CCn1c2ccccc2c2nnc(SCN3C(=O)c4ccccc4C3=O)nc21 | 0.2 | 90.2* | 0.1 | 7.5 | 78.6* | -5.0
Cc1ccc(C(C(=O)NC2CCCC2)N(Cc2ccc3c(c2)OCO3)C(=O)Cc2cccs2)cc1 (stereo unspecified) | / | / | / | 1.9 | / | 3.2
O=C(COC(=O)CCc1c[nH]c(=O)[nH]1)Nc1cccc(Cl)c1 | 0.9 | 1.8 | 1 | 10.2 | 10.5 | -10.2
O=C(CSc1nnc(CNc2ccc(Cl)cc2)n1Cc1ccccc1)NCc1ccco1 | 0.7 | -3.6 | 1 | / | 30.8 | /
Cc1ccc(C)c(N2CCN(C(=O)CC3Sc4ccccc4NC3=O)CC2)c1 (stereo unspecified) | 0.5 | 71.0* | 0.3 | 0.7 | 50.9* | -3.3
CCOC(=O)c1ccc(NC(=S)Nc2ccccn2)cc1 | 1.1 | 8.1 | 0.9 | -5.5 | -6.0 | 8.4
O=C(CSc1nnc2scc(-c3ccccc3)n12)N1CCCc2ccccc21 | 0.6 | 60.9* | 0.4 | 3.3 | 36.3 | -2.7
O=C(CCc1nc(-c2ccccc2)c(-c2ccccc2)o1)OCc1ccc(Cl)cc1 | 0.7 | 4.3 | 1 | -3.2 | 29.2 | 6.1
COc1ccc(C(=O)NC(Nc2ccccc2)C(Cl)(Cl)Cl)cc1 (stereo unspecified) | 0.2 | 36.0 | 0.6 | 6.0 | 84.9* | -7.9
CCOC(=O)c1ccc(Oc2nc(NC(C)(C)C)nc(N(C)C)n2)cc1 | 0.1 | 84.0* | 0.2 | -11.7 | 87.5* | 13.2
CC(=O)Nc1ccc(Nc2ncnc3c2cnn3-c2cccc(C)c2)cc1 | 0.9 | 8.8 | 0.9 | -0.1 | 10.4 | 1.6
